This note sets out measurements from PubChem BioAssay (NCI).

The panel holds about 83,000 compounds, 20% with a hit somewhere; the sample as a whole holds those more often.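 Cell lines were cultured in 96-well plates, exposed to a single compound concentration, and assessed for percent growth 48 hours later.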 Unmarked numbers belong to inactive results. Active and inactive are the calls of the source. How the source made its calls: active means growth percent below 10; inactive means the rest.

Among the test systems are DU-145 prostate; K-562 leukemia; MALME-3M melanoma; MDA-MB-231 breast; RXF 393 renal; SF-268 CNS; SF-295 CNS; SF-539 CNS; UACC-257 melanoma; M14 melanoma; HCT-15 colon; HT29 colon; SNB-75 CNS; SNB-19 CNS; U251 CNS; PC-3 prostate; SK-MEL-5 melanoma; UACC-62 melanoma; LOX IMVI melanoma; SK-MEL-28 melanoma.
Experiment in all cases: NCI-60 one-dose screen, 48 h (100 = growth as untreated, 0 = no growth, -100 = all killed)
Common to all, as to settings: 10 µM unless noted

On to `COc1cc2cc(Oc3ccc(NC(=O)Nc4cccc(C(F)(F)F)c4)cc3)c(C)nc2cc1OCCN1CCOCC1`, for which the growth with DU-145 prostate is 33.5%; in the assay with K-562 leukemia, 11.6%; in the assay on MALME-3M melanoma, 55%; with MDA-MB-231 breast, 57.9%; in the assay on RXF 393 renal it was 62%; in the assay with SF-268 CNS, 55.8%. The growth with SF-295 CNS was 26.7%; in the assay with SF-539 CNS, 73.7%; with UACC-257 melanoma it was 31%; in the assay on M14 melanoma, 34.3%; in the assay with HCT-15 colon, 27.2%; with HT29 colon, 35.3%. The growth was 77.8% in the assay with SNB-75 CNS; 30.7% in the assay with SNB-19 CNS; 28% with U251 CNS; 15.7% in the assay on PC-3 prostate; 6.62% (active) in the assay with SK-MEL-5 melanoma; 50.8% in the assay with UACC-62 melanoma. In addition, the growth is 38.2% in the assay on LOX IMVI melanoma and 68.8% in the assay with SK-MEL-28 melanoma.
For the molecule `C#Cc1cccc(NC(=O)c2ccc(NC(=O)C=C)cc2)c1`, the growth in the assay on DU-145 prostate is 58.9% [8.25 µM]; in the assay with K-562 leukemia, 71% [8.25 µM]; with MALME-3M melanoma, 85.2% [8.25 µM]; in the assay on MDA-MB-231 breast, 90% [8.25 µM]; with RXF 393 renal, 58.7% [8.25 µM]; with SF-268 CNS it was 79.3% [8.25 µM]. The growth is 102% [8.25 µM] in the assay with SF-295 CNS; 75.6% [8.25 µM] in the assay on SF-539 CNS; 69.9% [8.25 µM] in the assay with UACC-257 melanoma; 86.3% [8.25 µM] in the assay on M14 melanoma; 60.9% [8.25 µM] with HCT-15 colon; 44% [8.25 µM] with HT29 colon. Also, the growth with SNB-75 CNS was 39.4% [8.25 µM]; with SNB-19 CNS it was 84.5% [8.25 µM]; in the assay on U251 CNS, 80.6% [8.25 µM]; with PC-3 prostate it was 67.7% [8.25 µM]; with SK-MEL-5 melanoma, 97.7% [8.25 µM]; in the assay with UACC-62 melanoma, 73.9% [8.25 µM]. Besides, the growth is 79.6% [8.25 µM] with LOX IMVI melanoma and 98.2% [8.25 µM] in the assay with SK-MEL-28 melanoma.
On to `COc1ccc(CN2c3ccccc3CCc3ccccc32)cc1F`, for which the growth was 8.55% (active) with DU-145 prostate; 6.04% (active) in the assay with K-562 leukemia; 84.3% in the assay on MALME-3M melanoma; 17.5% with MDA-MB-231 breast; 17.8% in the assay with RXF 393 renal; 38.9% with SF-268 CNS. For the same molecule, the growth in the assay with SF-295 CNS is 11.7%; in the assay with SF-539 CNS it was -16.2% (active); in the assay with UACC-257 melanoma, 62%; in the assay on M14 melanoma, -8.51% (active); with HCT-15 colon it was 24.9%; in the assay with HT29 colon it was 1.59% (active). In addition, the growth in the assay on SNB-75 CNS was 23.2%; in the assay with SNB-19 CNS it was 39%; in the assay with U251 CNS, 21.1%; with PC-3 prostate it was 24.1%; with SK-MEL-5 melanoma, 19.8%; with UACC-62 melanoma, 24.8%. In addition, the growth in the assay with LOX IMVI melanoma is 50.2%; in the assay with SK-MEL-28 melanoma, 50.8%.
On to `CSc1nc2ccc(C)cc2cc1/C=N/O`, for which the growth in the assay on DU-145 prostate is 93%; in the assay on K-562 leukemia it was 94.7%; with MALME-3M melanoma, 108%; in the assay with MDA-MB-231 breast, 83.5%; with RXF 393 renal it was 87.3%; in the assay with SF-268 CNS, 83.1%. Moreover, the growth in the assay with SF-295 CNS was 101%; with SF-539 CNS, 91.1%; with UACC-257 melanoma, 80.6%; with M14 melanoma it was 87.8%; with HCT-15 colon, 86.7%; with HT29 colon it was 93.1%. In addition, the growth is 59.2% with SNB-75 CNS; 95.7% in the assay on SNB-19 CNS; 78.6% in the assay with U251 CNS; 79% in the assay on PC-3 prostate; 90% in the assay with SK-MEL-5 melanoma; 77% with UACC-62 melanoma. For the same molecule, the growth in the assay with LOX IMVI melanoma is 91.9%; in the assay with SK-MEL-28 melanoma it was 101%.
In the case of `O=C(Cc1ccc(F)c(Cl)c1)Nc1cc(C2(C(F)(F)F)CC2)nn1Cc1ccccc1`, the growth in the assay with DU-145 prostate was 89.8%; in the assay with K-562 leukemia, 77.1%; with MALME-3M melanoma, 60.4%; in the assay with MDA-MB-231 breast, 14.1%; with RXF 393 renal, -23.5% (active); in the assay on SF-268 CNS, 17.1%. Further, the growth in the assay with SF-295 CNS is 24.8%; with SF-539 CNS, 50.6%; in the assay with UACC-257 melanoma it was 91.1%; in the assay on M14 melanoma, 70.8%; in the assay with HCT-15 colon it was 93.9%; in the assay with HT29 colon, 18%. Besides, the growth in the assay with SNB-75 CNS was -21.6% (active); in the assay with SNB-19 CNS it was 9.43% (active); with U251 CNS, 24.3%; with PC-3 prostate, 86.8%; with SK-MEL-5 melanoma, 83.6%; in the assay with UACC-62 melanoma, 65.9%. Besides, the growth in the assay with LOX IMVI melanoma was 86.3%; in the assay on SK-MEL-28 melanoma it was 98%.
As for `CCOC(=O)Nc1ccc(-c2nc(-c3cccc(OC)c3)c(-c3ccnc(Br)c3)[nH]2)cc1`, the growth in the assay on DU-145 prostate was 51.9%; with K-562 leukemia, 11.9%; in the assay on MALME-3M melanoma, 40.5%; with MDA-MB-231 breast, 41.2%; in the assay on RXF 393 renal it was -27% (active); in the assay on SF-268 CNS, 51.9%. The growth in the assay on SF-295 CNS is -36.1% (active); with SF-539 CNS it was 21.7%; in the assay on UACC-257 melanoma it was 56.1%; with M14 melanoma it was 36%; in the assay on HCT-15 colon, 5.65% (active); in the assay with HT29 colon, 25.7%. In addition, the growth is 32.6% with SNB-75 CNS; 46.1% with SNB-19 CNS; 39% with U251 CNS; 11.2% with PC-3 prostate; 25.7% with SK-MEL-5 melanoma; 21.2% in the assay with UACC-62 melanoma. Also, the growth is 4.57% (active) with LOX IMVI melanoma and 42% in the assay on SK-MEL-28 melanoma.
Take `COc1ccc2nc(NCCCNCCO)c3sc4ccc(F)cc4c(=O)c3c2c1`: the growth was -49.7% (active) in the assay with DU-145 prostate; -36.8% (active) with K-562 leukemia; 91.8% with MALME-3M melanoma; -26.7% (active) in the assay with MDA-MB-231 breast; 44.4% with RXF 393 renal; 47.2% with SF-268 CNS. The growth is 84.6% in the assay on SF-295 CNS; -88.9% (active) with SF-539 CNS; 95.4% in the assay with UACC-257 melanoma; -57.1% (active) in the assay on M14 melanoma; -47.9% (active) with HCT-15 colon; -43.7% (active) with HT29 colon. Further, the growth is 54.1% in the assay on SNB-75 CNS; 61.5% with SNB-19 CNS; -33.2% (active) with U251 CNS; 38.9% in the assay with PC-3 prostate; 85% in the assay on SK-MEL-5 melanoma; 65.7% in the assay on UACC-62 melanoma. The growth in the assay on LOX IMVI melanoma was -97% (active); in the assay with SK-MEL-28 melanoma, 68.9%.
Consider `O=C1NC(=O)C(Cn2cnc3ccccc32)N1` (stereo not given), for which the growth in the assay with DU-145 prostate is 110%; in the assay with K-562 leukemia, 106%; with MALME-3M melanoma, 103%; with MDA-MB-231 breast, 103%; with RXF 393 renal, 114%; with SF-268 CNS, 100%. Also, the growth with SF-295 CNS was 104%; in the assay with SF-539 CNS, 96.4%; with UACC-257 melanoma, 101%; with M14 melanoma, 103%; with HCT-15 colon it was 101%; in the assay on HT29 colon it was 105%. Moreover, the growth in the assay with SNB-75 CNS is 85.7%; in the assay on SNB-19 CNS it was 95.5%; in the assay with U251 CNS, 101%; with PC-3 prostate, 95%; in the assay on SK-MEL-5 melanoma it was 101%; with UACC-62 melanoma, 98.5%. In addition, the results for the growth in the assay on LOX IMVI melanoma and with SK-MEL-28 melanoma were 97.8% and 104%, respectively.
